# Results filed as inconclusive are left out. Active and inactive are the calls of the source. Calls come from the whole dose curve; as a rule, active = well fitted inhibition curve with a large enough effect; inconclusive = small, poorly fitted or top-dose-only effect; inactive = flat fitted curve, though single readings scatter.
# Tested on: Zika virus NS2B-NS3 protease
# Assay: Primary screen GU AMC qHTS for Zika virus inhibitors (AID 1347154);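 note: 0% = no-inhibitor control and -100% = no-enzyme control; nearly all actives have a fitted effect of over 70% in size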
# Conditions: Zika NS2B-NS3 unlinked protease, AMC fluorogenic substrate; series mostly up to 54.1 µM; activity change, negative = inhibition: at the top concentration
# Summary of the method: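 Unlinked Zika NS2B hydrophilic domain–NS3 protease complex at 25 nM in 10 mM Tris-HCl pH 8.0, 0.01% Tween 20, with an AMC peptide substrate. Fluorescence change (340/450 nm) over 15 min at room temperature, normalized to controls, fitted to 4-parameter Hill.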
Compound,"activity change, negative = inhibition",Potency
C[C@@H]1CC2=CC(=O)CC[C@@H]2[C@H]2CC[C@@]3(C)[C@@H](CC[C@]3(C)O)[C@@H]21,-4.05% (inactive),
COc1ccc2c3c1O[C@H]1[C@H](O)CC[C@H]4[C@@H](C2)N(C)CC[C@@]341,3.88% [at 104 µM] (inactive),
COP(=S)(OC)Oc1ccc(SC)c(C)c1,-0.661% (inactive),
CNCC(=O)c1ccc(O)c(O)c1,-3.66% (inactive),
CNC(C)(C)Cc1ccccc1,-1.63% (inactive),
Clc1ccccc1N1CCNCC1,0.141% (inactive),
Nc1ccc([As](=O)(O)O)cc1,-1.72% (inactive),
COc1cc(OC)c(OC)cc1C=O,2.12% (inactive),
CCN(CCO)CCn1c(Cc2ccccc2)nc2c1c(=O)n(C)c(=O)n2C,-2.66% (inactive),
CCC(CC)(CNC(=O)CCCO)c1cccc(OC)c1,-4.03% (inactive),
C[C@H]1[C@@H]2Cc3ccc(O)cc3[C@@]1(C)CCN2C,2.69% [at 194 µM] (inactive),
CCN[C@@H](C)Cc1cccc(C(F)(F)F)c1,-3.22% (inactive),
c1ccc(CN2CCNCC2)cc1,-4.18% [at 194 µM] (inactive),
CC(C)C[C@H](CN)CC(=O)O,-9.38% (inactive),
O=C(O)c1ccc(=O)[nH]c1,8.11% (inactive),
CN1CC[C@]23c4c5ccc(O)c4O[C@H]2[C@@H](O)CC[C@H]3[C@H]1C5,1.5% [at 104 µM] (inactive),
CCCCCCCCCC(=O)O[C@H]1CC[C@H]2[C@@H]3CCC4=CC(=O)CC[C@@H]4[C@H]3CC[C@]12C,-4.52% (inactive),
CCc1cc2c(s1)-n1c(C)nnc1CN=C2c1ccccc1Cl,1.2% (inactive),
CN1C(=O)COc2c(C(=O)NC3CN4CCC3CC4)cc(Cl)cc21 (stereo not drawn),,inactive

Compound,"activity change, negative = inhibition",Potency
CC(C)(C)c1ccc(O)cc1,0.793% (inactive),
CC(C)(N)Cc1ccccc1Cl,7.06% (inactive),
C[C@H](N)C(=O)c1ccccc1,1.33% [at 104 µM] (inactive),
[N-]=[N+]=CC(=O)OC[C@H](N)C(=O)O,2.45% (inactive),
CC(C)(C)NCC(O)c1cc(Cl)c(N)c(C(F)(F)F)c1 (stereo not drawn),6.22% (inactive),
COc1c2c(cc3c1OCO3)CCN(C)C2,1.39% (inactive),
CCC(C)C(C)(COC(N)=O)COC(N)=O (stereo not drawn),-4.69% (inactive),
CCCCCCC(=O)CCCCCC/C=C/C[C@@H](O)[C@H](O)[C@@](N)(CO)C(=O)O,3.5% [at 25.8 µM] (inactive),
COc1cc(CCN)cc(OC)c1OC,-2.64% [at 104 µM] (inactive),
CCC1(CC)C(=O)C=CNC1=O,-2.01% (inactive),
CC(=O)OCC1=C(C(=O)O)N2C(=O)[C@@H](N)[C@H]2SC1,2.84% [at 25.8 µM] (inactive),
Oc1ccc(Cl)cc1,-0.917% (inactive),
C=CCC1(C(C)CC)C(=O)NC(=O)NC1=O (stereo not drawn),-0.25% (inactive),
NC(=O)CS(=O)C(c1ccccc1)c1ccccc1 (stereo not drawn),1.68% (inactive),
C=CCC1([C@H](C)CCC)C(=O)NC(=O)NC1=O,0.0325% [at 104 µM] (inactive),
COP(=S)(OC)Oc1cc(Cl)c(Cl)cc1Cl,1.15% (inactive),
CC1(C)C(C=C(Cl)Cl)C1C(=O)OC(C#N)c1cccc(Oc2ccccc2)c1 (stereo not drawn),,inactive
ClCCN1CCCC1,-4.84% (inactive),
O=C1c2ccccc2C(=O)C1C(=O)C(c1ccccc1)c1ccccc1,0.91% (inactive),

# — PubChem BioAssay (NCATS)
